Source: the supplement of paper PMC12067093, “Discovery and optimisation of a covalent ligand for TRIM25 and its application to targeted protein ubiquitination” (Chemical Science, 2025)
About 21,000 targets were measured; listed, in parts, are those with the largest changes and a random draw of the rest.

Compound: Cc1cc(ccc1-c1ccccc1)C(=O)N1CCCN(CC1)C(=O)CCl [compound 10]
Assay: probe-labelled cysteine peptide fold change vs DMSO (competition) (log2 fold change); higher = less target engagement (more negative = stronger competition)
Details: 50 µM; THP-1; incubation time: 4 h
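Also: competitive profiling in live THP-1 cells: cysteine peptides tagged with an iodoacetamide desthiobiotin (IA-DTB) probe, intensity after compound treatment relative to DMSO-treated cells.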

Target	probe-labelled cysteine peptide fold change
NT5C3B_Q969T7_73_IISEECR (UniProt Q969T7)	0.268
OAT_P04181_93_YFDFLSSYSAVNQGHCHPK (UniProt P04181)	0.0378
NOP2_P46087_463_VLLDAPCSGTGVISK (UniProt P46087)	0.0458
MYO6_Q9UM54_790_RVNHWLTCSR (UniProt Q9UM54)	0.475
NFKB1_P19838_61_YVCEGPSHGGLPGASSEK (UniProt P19838)	-0.824
NOL9_Q5SY16_637_TVNCLLVGAIAIPHCVLK (UniProt Q5SY16)	-0.381
NOTCH2_Q04721_427_GADCTEDVDECAMANSNPCEHAGK (UniProt Q04721)	0.115
PALD1_Q9ULE6_65_VAPVVITYNCK (UniProt Q9ULE6)	-0.15
NOMO3_P69849_565_ISIMHEDWCWK<|>NOMO1_Q15155_565_ISIMHEDWCWK<|>NOMO2_Q5JPE7_565_ISIMHEDWCWK (UniProt Q5JPE7+Q15155+P69849)	0.28
OSTC_Q9NRP0_14_VPFLVLECPNLK (UniProt Q9NRP0)	-0.0744
MYO9B_Q13459_1876_ITTCVEMLIK (UniProt Q13459)	-0.0605
NT5DC1_Q5TFE4_139_YYFYDNYFDLPGALLCAR (UniProt Q5TFE4)	1.46
P3H1_Q32P28_568_LDTPLYFSYSHLVCR (UniProt Q32P28)	0.386
NFS1_Q9Y697_353_HHYPGCINLSFAYVEGESLLMALK (UniProt Q9Y697)	0.42
NUP205_Q92621_698_CEEYPLTR (UniProt Q92621)	-0.00172
PARK7_Q99497_53_DVVICPDASLEDAK (UniProt Q99497)	0.291
NRAS_P01111_51_KQVVIDGETCLLDILDTAGQEEYSAMRDQYMR<|>HRAS_P01112_51_KQVVIDGETCLLDILDTAGQEEYSAMRDQYMR (UniProt P01112+P01111)	-0.642

Target	probe-labelled cysteine peptide fold change
PA2G4_Q9UQ80_85_GIAFPTSISVNNCVCHFSPLK (UniProt Q9UQ80)	-0.024
MYO6_Q9UM54_321_MCTAMK (UniProt Q9UM54)	-0.218
PAK2_Q13177_352_ECLQALEFLHANQVIHR (UniProt Q13177)	0.0289
P4HTM_Q9NXG6_156_PLLFEIPGFLTDEECR (UniProt Q9NXG6)	0.492
NFX1_Q12986_295_STCDSENLAVINK (UniProt Q12986)	-0.0574
PALD1_Q9ULE6_382_AITACAELHDLK (UniProt Q9ULE6)	-0.092
PARP14_Q460N5_509_VTQHLCLK (UniProt Q460N5)	0.48
PAICS_P22234_266_SESQCR (UniProt P22234)	1.39
NSDHL_Q15738_86_FFLGDLCSR (UniProt Q15738)	0.0788
P4HB_P07237_397_KNVFVEFYAPWCGHCK (UniProt P07237)	-2.76
NECTIN2_Q92692_238_ADGVTVTCK (UniProt Q92692)	-0.394
NR2F6_P10588_316_AIALFTPDACGLSDPAHVESLQEK (UniProt P10588)	-1.1
NUMA1_Q14980_961_QFCSTQAALQAMER (UniProt Q14980)	-1.25
NACC2_Q96BF6_393_NTLANSCGTGIR<|>NACC1_Q96RE7_416_NTLANSCGTGIR (UniProt Q96RE7+Q96BF6)	0.031
NUBP1_P53384_8_MEEVPHDCPGADSAQAGR (UniProt P53384)	1.35
P4HB_P07237_53_YLLVEFYAPWCGHCK (UniProt P07237)	-1.6
NIPSNAP3A_Q9UFN0_135_QESEITYLVPWCK (UniProt Q9UFN0)	0.389
